BoNT-A LC inh2: blocks Botulinum neurotoxin A light chain protease; inhibition, % at 10 µM; hit rate 0.17% among 360,000; AID 588499; multiplex microsphere protease substrate cleavage, flow cytometry; note: plate controls were buffer without enzyme for full effect and enzyme alone for no effect
Bead autofluor: compound fluorescence in toxin protease inhibitor counterscreen | compound autofluorescence counterscreen, microsphere flow cytometry; hits give high values | fluorescence intensity (test concentration not listed) | hit rate 3.1% among 360,000; in the data active = fluorescence intensity above about 16000; inconclusive = no clear call, values can overlap the other calls
Anthrax LF inh2: blocks Bacillus anthracis lethal factor protease. P15917. multiplex microsphere protease cleavage assay, LF. inhibition, % at 10 µM. hit rate 0.12% among 360,000; note: plate controls were buffer without enzyme for full effect and enzyme alone for no effect
MazF activator: increases E. coli MazEF RNase cleavage of RNA. P0AE70. FAM/BHQ RNA-DNA oligo cleavage fluorescence, 5 h. activation, % at 20 µM. hit rate 0.32% among 350,000; in the data active = activation above about 50%
Target sequence (P0AE70 whole entry, looked up): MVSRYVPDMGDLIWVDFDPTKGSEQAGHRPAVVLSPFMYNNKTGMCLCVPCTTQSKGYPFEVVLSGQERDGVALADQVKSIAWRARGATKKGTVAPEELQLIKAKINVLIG
BoNT F protease: BoNT F light chain protease inhibition | hit rate 0.22% among 360,000 | Multiplex microsphere protease cleavage assay, flow cytometry | AID 588497 | inhibition, % at 10 µM; in the data active = inhibition above about 35%, passing the limit was not always enough; inconclusive = no clear call, values can overlap the other calls; note: plate controls were buffer without enzyme for full effect and enzyme alone for no effect
PriA SSB inh: blocks PriA binding to SSB C-terminal tail | hit rate 0.6% among 430,000 | inhibition, % at 33 µM | AlphaScreen SSBct-PriA binding, biotinylated peptide; in the data active = inhibition mostly above about 37%, no sharp cut-off; inactive = mostly below about 20%;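 note: plate controls were negative control peptide for no effect and reference peptide for full effect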
BoNT-A LC CP1: inhibitors of Botulinum neurotoxin A light chain protease. shares compounds with BoNT F protease. multiplex microsphere protease assay, flow cytometry. inhibition, % at 10 µM. hit rate 3% among 720; in the data active = inhibition above about 32%
BoNT-F LC CP1: BoNT/F light chain protease inhibition; inhibition, % at 10 µM; multiplex microsphere protease cleavage assay, flow cytometry; shares compounds with BoNT F protease; AID 602140; 720 tested, under 10 active; call rule not given here
LF protease CP1: inhibitors of Bacillus anthracis lethal factor protease; shares compounds with BoNT F protease; multiplex microsphere protease cleavage assay, LF; inhibition, % at 10 µM; 720 tested, under 10 active; call rule not given here
* = called active by the depositor; ? = inconclusive; . = not tested or not shown. An excerpt weighted towards active compounds, which were near 3.3% of everything screened. Cut-off read from the data, not from the text of the source, unless noted: active = inhibition above about 30%; inconclusive = no clear call, values can overlap the other calls; inactive = below that.

SMILES | BoNT-A LC inh2 | Bead autofluor | Anthrax LF inh2 | MazF activator | BoNT F protease | PriA SSB inh | BoNT-A LC CP1 | BoNT-F LC CP1 | LF protease CP1
Nc1nc(SCC(=O)Nc2cc(-c3ccccc3)nn2-c2ccccc2)n[nH]1 | ? | 5643 | 7 | 0 | 40* | -8 | 1 | -3 | -3
CCCCCCNc1cc(C)oc(=O)c1C(C)=O | 0 | 2546 | -2 | -8 | 0 | -39 | . | . | .
CCCCNc1nnc(SCC(=O)c2c[nH]c3ccccc23)s1 | 54* | 5750 | 20 | -7 | -22 | -7 | 14 | -21 | 14
Cc1nnc(SCC(=O)Nc2sccc2C(N)=O)n1Cc1ccccc1 | ? | 5801 | 6 | -9 | 36* | -12 | -1 | -6 | -1
CN(C)C(=O)N1CCC(C(=O)NCc2ccccc2)CC1 | 1 | 6437 | 0 | -1 | 4 | -20 | . | . | .
COCC(=O)NCc1ccc2c(c1)cc(C)n2C | 5 | 1948 | 1 | -22 | -5 | -11 | 3 | -5 | -1
O=C(Cn1nnn(-c2ccc(NC(=O)Cc3cccs3)cc2)c1=O)NCc1ccco1 | . | . | . | . | . | -7 | . | . | .
Cc1c(NC(=O)c2cccc(NC(=O)Cc3ccc(F)cc3)c2)c(=O)n(-c2ccccc2)n1C | -2 | ? | 44* | 3 | 2 | -17 | -2 | -10 | -3
COc1cccc(CN2CCN(C(=O)c3cccc(OC)c3)CC2)c1 | 0 | 3553 | 18 | 1 | 3 | -5 | . | . | .
Cc1ccc(-c2csc(=S)n2CC(=O)OCC(=O)NCc2ccco2)cc1 | 1 | 9278 | -1 | -4 | 2 | 6 | . | . | .
O=C(c1ccc(CNS(=O)(=O)c2cccc(C(F)(F)F)c2)cc1)N1CCCCC1 | . | . | . | . | . | -17 | . | . | .
Cc1nc2ccccn2c1C(=O)Nc1ccc(CC(=O)N2CCOCC2)cc1 | . | . | . | . | . | -9 | . | . | .
Nc1c(C(=O)NC2CCCC2)c2nc3ccccc3nc2n1CC1CCCO1 (centres undefined) | 31* | 4737 | 14 | 13 | 7 | -25 | 3 | -7 | 1
COc1ccccc1-n1cc(-c2ccccc2)[nH]c1=S | -10 | 5207 | 2 | 12 | ? | -4 | . | . | .
O=C(Nc1cnn(Cc2ccccc2)c1)c1cc2nc(-c3ccco3)cc(C(F)(F)F)n2n1 | 0 | 3153 | 1 | 1 | 6 | -14 | -1 | -1 | 0
Cc1ccc(C)c2nc3sc(C(=O)N4CCCc5ccccc54)c(N)c3cc12 | 28 | 14402 | 30* | -59 | 22 | 13 | 14 | 7 | 5
C=CCSc1nc(-c2ccc3c(c2)OCO3)cc(C(F)(F)F)c1C#N | 31* | 10622 | 16 | -2 | 17 | 4 | 4 | -1 | 4
O=[N+]([O-])c1ccc(-c2cn3c(n2)CCC3)cc1 | -4 | ? | 4 | 8 | 37* | 8 | 1 | -5 | -4
CS(=O)(=O)N1CCc2cc(C(=O)Nc3ccc(O)cc3)ccc21 | 1 | 4162 | -9 | 3 | 56* | -11 | 0 | -7 | -3
Cc1cc(NC(=O)CCS(=O)(=O)c2ccc(Cl)cc2)n(C(C)C)n1 | . | . | . | . | . | -2 | . | . | .
O=C(COc1ccc2c(c1)OCO2)Nc1ccccc1-c1csc(-c2ccccc2F)n1 | . | . | . | . | . | 8 | . | . | .
Cc1cccc(N2C(=O)CC(N3CCN(c4ccccc4)CC3)C2=O)c1 (centres undefined) | 0 | 10121 | 0 | -6 | -9 | 5 | . | . | .
O=C(COc1ccc(-c2ccccc2)cc1)N1CCN(S(=O)(=O)Cc2ccccc2)CC1 | 0 | 16462* | -4 | 10 | 1 | -10 | . | . | .
COc1ccccc1NCC(=O)N1CCN(S(=O)(=O)c2ccccc2)CC1 | -8 | ? | 32* | -6 | -12 | 4 | 2 | 2 | 2
Cc1cc2c(sc3c(C)ccc(C)c32)c(C)n1 | -2 | 3844 | 29 | 10 | ? | -11 | -1 | -2 | -3
Cc1c(Br)ccc(NC(=O)CCN2C(=O)C3C4CCC(C4)C3C2=O)c1C (centres undefined) | ? | 23010* | -5 | -1 | -1 | -5 | . | . | .
O=C(CSc1nncn1-c1ccccc1)c1c[nH]c2ccccc12 | 53* | 4658 | 15 | 3 | -14 | 0 | 10 | -14 | 12
COc1c(C)cccc1C(=O)NCc1ccc2c(c1)OCO2 | -1 | 3541 | -12 | 1 | 36* | -5 | 0 | -4 | 1
